# Experimental data from PubChem BioAssay AID2235 (The Scripps Research Institute Molecular Screening Center, 2010).
# The campaign covered roughly 320,000 compounds. About 2,800 (0.88%) were called active. The sample as a whole holds a higher share of actives than the screen did. A number with no mark means an inactive call.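 Rule for the calls: active = inhibition above the mean inhibition of all tested compounds plus 3 SD, computed separately for each screening campaign (cut at about 15% in these data); inactive = the rest.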
# Biological target: Serine/threonine-protein phosphatase PP1-alpha catalytic subunit (Homo sapiens) (UniProt P62136)
# Sequence (P62136 whole entry, looked up): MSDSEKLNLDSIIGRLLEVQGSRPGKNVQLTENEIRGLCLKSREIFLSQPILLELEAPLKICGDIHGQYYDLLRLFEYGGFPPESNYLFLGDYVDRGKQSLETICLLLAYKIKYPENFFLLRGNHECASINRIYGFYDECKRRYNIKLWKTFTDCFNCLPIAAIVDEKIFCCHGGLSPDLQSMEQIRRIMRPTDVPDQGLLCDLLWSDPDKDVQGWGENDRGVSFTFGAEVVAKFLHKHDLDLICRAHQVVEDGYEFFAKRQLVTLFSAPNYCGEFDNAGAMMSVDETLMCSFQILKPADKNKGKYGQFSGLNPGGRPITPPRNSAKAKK
# Experiment: inhibition of human PP1 catalytic subunit – biochemical, fluorescence, OMFP substrate, single point, counter-screen for PP5 inhibitor project, primary screen (AID 2235)
# Conditions: purified PP1alpha, at 6.7 µM, stronger effect = higher value
row,Compound,inhibition
1,C=CCOc1cccc(C2C(C(=O)c3ccc(C)o3)=C(O)C(=O)N2c2nnc(C)s2)c1 (stereo not drawn),2.22%
2,COc1ccc(NC(=O)CSc2nnc(-c3ccccc3F)n2C2CC2)cc1S(N)(=O)=O,-2.33%
3,Cc1ccc(NS(=O)(=O)c2ccc(N/N=C/c3ccccc3OCC(=O)O)c([N+](=O)[O-])c2)c(C)c1,21.9% (active)
4,COC(=O)C1NN=C(C(=O)c2ccc(Br)cc2)C1c1cccc(Br)c1 (stereo not drawn),1.62%
5,CC(=O)NCc1ccc(-c2csc(NC(=O)CCCc3nc4ccccc4c(=O)[nH]3)n2)cc1,-1.25%
6,CN(C(=O)COC(=O)c1cc(-c2ccco2)nc2ccccc12)C1CCS(=O)(=O)C1 (stereo not drawn),41.1% (active)
7,CC1CCCCN1S(=O)(=O)c1ccc(S(=O)(=O)N(CC(=O)Nc2ccccc2)Cc2cccs2)cc1 (stereo not drawn),3.05%
8,CC1(C)O[C@@H]2[C@H](O1)[C@@H](COS(=O)(=O)O)O[C@H]2n1ccc(=O)[nH]c1=O,1.54%
9,NC(=O)c1ccsc1NC(=O)COC(=O)Cc1n[nH]c(=O)c2ccccc12,-0.46%
10,C#CCOCCOCCOCCNc1nc(N2CCN(C(=O)CCCCCCCCCCNC(=O)Cn3cc(CCCCCN)nn3)CC2)nc(N2CCN(C(=O)CCCCCCCCCCNC(=O)[C@H](CO)n3cc(CCCSC)nn3)CC2)n1,64.7% (active)
11,Cc1ccc(S(=O)(=O)N(C)c2ccc(OCC(=O)NC3=NCCS3)cc2)cc1,-1.97%
12,CN(C)c1nc(Nc2ccc(Cl)c(Cl)c2)nc(N(C)C)n1,0.07%
13,CCOc1ccc(CNC(=O)C2CCCN(c3nnc(C)c4c(C)n(-c5ccccc5)nc34)C2)cc1 (stereo not drawn),1.12%
14,COc1ccc(/C=C2\SC(=O)N(CCC(=O)NC3CCS(=O)(=O)C3)C2=O)cc1 (stereo not drawn),-1.73%
15,CCN(CC)CCNC(=O)c1ccc(NC(=O)c2cc(-c3ccncc3)nc3ccccc23)cc1,-7.72%
16,CCOC(=O)COn1c(=O)c(-c2ccc(OCC)cc2)[n+]([O-])c2ccccc21,-1.29%
17,CCOC(=O)Cc1cc(=O)[nH]c(=O)[nH]1,-3.59%
18,CC(C)Cn1c(N)c(C(=O)COC(=O)C2CCCN2C(=O)c2cccs2)c(=O)n(C)c1=O (stereo not drawn),3.85%
19,Nn1c(SCc2ccccc2)nnc1C1CCCCC1,-2.09%
20,O=C(CN1CCN(Cc2ccccc2)CC1)NC(c1ccccc1)c1ccccc1,10.6%
21,O=S(=O)(c1cccc(-c2cn3ccccc3n2)c1)N1CCCC1,-0.43%

row,Compound,inhibition
1,COc1cc(NC(=S)NNC(=O)CC(C)C)c(OC)cc1Cl,-3.43%
2,CC(=O)Nc1ccc(NC(=O)CSc2nnc(COc3ccccc3C)n2CC2CCCO2)cc1 (stereo not drawn),16.9% (active)
3,CC(C)Oc1ccc(CC(=O)NNC(=S)Nc2ccc(Br)cc2)cc1,6.13%
4,CCN(c1ccccc1)S(=O)(=O)c1ccc(C(=O)Nc2nccs2)cc1,1.49%
5,COc1ccc(C)cc1Nc1n[n+](-c2ccccc2)c(-c2cccc(Cl)c2Cl)s1,15.2% (active)
6,CCn1c(=O)c(C(=O)NCc2ccc3c(c2)OCO3)c(O)c2ccccc21,-4.95%
7,CCOc1ccc2sc(NS(=O)(=O)c3ccc(N)cc3)nc2c1,1.47%
8,CCOC(=O)N1CCN(S(=O)(=O)c2cc3c(cc2C)NC(=O)CO3)CC1,-2.81%
9,CCOc1cc(C2C(C(=O)c3ccco3)=C(O)C(=O)N2Cc2ccccc2)ccc1O (stereo not drawn),4.74%
10,COc1ccccc1NC(=O)CSc1nc2sc3c(c2c(=O)n1-c1ccccc1)CCN(C)C3,21.4% (active)
11,COc1ccc(NC(=O)CN(C)C(=O)c2cc(C3CC3)nn2-c2ccccc2)cc1,-0.28%
12,CNC(=O)C1CCN(S(=O)(=O)c2c(C)noc2/C=C/c2cccc(C)c2)CC1,0.59%
13,O=S(=O)(c1ccc(F)cc1)N1CCN(C(=S)NCc2ccco2)CC1,-1.26%
14,CSc1ncccc1C(=O)Nc1ccc2c(c1)OCO2,-1.92%
15,Cc1cccnc1NC(=O)c1cccc(S(=O)(=O)N2CCN(c3ccc(F)cc3)CC2)c1,-3.22%
16,Cc1cc(NC(=O)OC(C)C)ccc1-c1ccc(NC(=O)OC(C)C)cc1C,-5.37%
17,COc1ccccc1NC(=O)CSc1nnc(C)n1CC1CCCO1 (stereo not drawn),-1.67%
18,O=C1CC(c2c(F)cccc2Cl)C(n2cncn2)C(O)=C1C1NCCc2ccccc21 (stereo not drawn),3.05%
19,CCn1cc(CNC(=O)c2cc([N+](=O)[O-])c(C)c([N+](=O)[O-])c2)cn1,-2.81%
20,Nc1ncnc(Nc2cccc(Cl)c2Cl)n1,-0.33%
21,O=C(CSc1nnc(C2CC2)n1Cc1ccccc1)Nc1cccnc1Cl,18% (active)

row,Compound,inhibition
1,CCC(=C/c1sc2ccc3ccccc3c2[n+]1C)/C=C1\Sc2ccc3ccccc3c2N1C,79.3% (active)
2,Cc1ccc(N(C(=O)c2ccc(CN3CCOCC3)o2)C(C(=O)NCCC(C)C)c2cccs2)c(C)c1 (stereo not drawn),-1.98%
3,CCOC(=O)N1CCN(C(c2cccnc2)c2ccc3cccnc3c2O)CC1 (stereo not drawn),3.71%
4,CCn1c(SCC(=O)N/N=C/C=C/c2ccccc2[N+](=O)[O-])nnc1-c1ccccc1,-0.35%
5,CC(=O)c1ccc(N2CCN(S(=O)(=O)c3ccc4c(c3)CC(=O)N4C)CC2)cc1,20.6% (active)
6,O=C(O)c1cccc(N=NN2CCCCCC2)c1,2.62%
7,c1ccc(-c2cc(-c3ccccc3)[nH]n2)cc1,2.76%
8,Cc1cc(-c2csc(N)n2)c(C)n1Cc1ccccc1,14.8%
9,N=c1n(Cc2ccc(Cl)cc2)c2ccccc2n1CC(O)c1ccco1 (stereo not drawn),21.9% (active)
10,CC(C)c1ccc(N(C(=O)c2ccco2)C(C(=O)NC2CCCC2)c2cccnc2)cc1 (stereo not drawn),4.81%
11,Cc1ccccc1/C=C\c1nc(O)c([N+](=O)[O-])c(=O)[nH]1,-3.61%
12,CS(=O)(=O)N(CC(=O)N1CCN(c2cccc(Cl)c2)CC1)c1ccccc1,-1.41%
13,CCc1ccc(N(CC)c2ncnc3nc[nH]c23)cc1,2.16%
14,O=C(c1ccc(Cl)c(S(=O)(=O)N2CCCCCC2)c1)N1CCN(c2ccc(O)cc2)CC1,5.02%
15,N=c1c2c3c(sc2nc2n1CCCCC2)CCCC3,-1.9%
16,CN(C)c1ccc(/C=N/Nc2cc(N3CCOCC3)nc(N3CCOCC3)n2)cc1,-2.51%
17,CN(C(=O)COC(=O)c1nc(Cl)ccc1Cl)C1CCS(=O)(=O)C1 (stereo not drawn),-2.63%
18,Cc1ccc(NC(=O)COc2ccc(/C=C3/NC(=O)NC3=O)cc2)cc1,19.3% (active)
19,NC1=NC(c2ccc([N+](=O)[O-])cc2)N(c2ccc(F)cc2)C(N)=N1 (stereo not drawn),1.43%
20,Cc1ccc(-n2nc3ccc(NC(=O)/C=C/c4ccco4)cc3n2)cc1C,19.2% (active)
21,Cc1ccc(NC(=O)CSc2nnc(COc3ccccc3C)o2)cc1,-4.67%
